This is an account of results in PubChem BioAssay AID588850 (Sanford-Burnham Center for Chemical Genomics, 2011).

Among all 360,000 compounds or so, about 3,100 (0.86%) were called active. This is one part of a sample in which actives are shown more often than they occur. A number with no mark means an inactive call.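 Rule for the calls: active = at least 50% inhibition at 5 µM, scaled per plate between neutral and stimulator controls; inactive = the rest.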

What is called inhibition is the relative decrease from the control value, in per cent.

The experiment in a line: inhibitors of PAF-induced NF-kB signaling, primary screen, cell-based, GFP fluorescence, uHTS (AID 588850).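 Note: PAF is a Pseudomonas aeruginosa culture filtrate used as stimulus; plate controls were PAF-stimulated DMSO wells for no effect and unstimulated DMSO wells for full effect.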 The conditions noted are these: KKLEB NF-kB-GFP reporter, GFP fluorescence overnight, at 5 µM, hits give high values.
With `CC1(C(=O)Nc2cccnc2)Cc2c(-c3ccccc3)ccnc2O1` (stereo not drawn), the inhibition was 14.4%.

Take `CC(=O)Nc1ccc(NC(=O)CSCc2cnn(-c3ccccc3)c2-n2cccc2)cc1`: the inhibition is 11.8%.

Take `COc1ccccc1N1CCN(C(=O)c2cc(=O)c3cc(C)cc(C)c3o2)CC1`: the inhibition is 51% (active).

Regarding `Cc1[nH]c2ccccc2c1SCC(=O)Nc1nccs1`, the inhibition was 1%.

For `O=c1nc(N2CCOCC2)nc2n1CCO2`, the inhibition was -13%.

As for `CCOC(=O)c1cc(C(=O)Nc2ccc(S(=O)(=O)Nc3ccc(OC)cc3)cc2)nn1C`, the inhibition is -4.7%.

Take `COc1ccccc1OCc1ccc(C(=O)N2CCN(C)CC2)o1`: the inhibition is 6.4%.

`CN(CC(=O)Nc1ccc(Cl)c(C(F)(F)F)c1)C(=O)CCC(=O)c1ccccc1`: the inhibition is -0.4%.

For `Cc1c(-c2ccccc2)n[nH]c1C(=O)N=Nc1c(O)[nH]c2ccccc12`, the inhibition is -0.9%.

Take `CC(C)(C)C1CCC(C(=O)NCC(c2cccs2)N2CCOCC2)CC1` (stereo not drawn): the inhibition is 21.5%.

Turning to `O=c1c(/C=N/O)coc2ccc(Cl)cc12`, the inhibition is 0.9%.

For `CCOC(=O)C1=CCC2C(=O)N(Cc3ccccc3)C(=O)C12` (stereo not drawn), the inhibition is -1.4%.

In the case of `COc1ccc(C(=NN)c2ccc(OC)cc2)cc1`, the inhibition was -2.7%.

Turning to `Cc1cc(NS(=O)(=O)c2ccccc2)no1`, the inhibition was -1.3%.

Turning to `CCOC(=O)N1CCN(C(=O)c2ccccc2SCC(=O)NCC2CCCCC2)CC1`, the inhibition is -2%.

Regarding `COc1cc(C2c3cc4c(cc3C(O)C3COC(=O)C23)OCO4)cc(OC)c1OC` (stereo not drawn), the inhibition was 50.8% (active).

In the case of `O=C(O)c1cc(S(=O)(=O)N(Cc2ccccc2)c2cccc(C(F)(F)F)c2)ccc1Cl`, the inhibition is -4.7%.

In the case of `CCOC(=O)CN1CC23C=CC(O2)C(C(=O)Nc2ccc(F)cc2)C3C1=O` (stereo not drawn), the inhibition is -8.9%.

In the case of `CC1C(=O)Nc2ccccc2N1C(=O)c1c(F)cccc1F` (stereo not drawn), the inhibition was -2.1%.

For `Cc1ccc(N(CCC(=O)O)S(=O)(=O)c2cccc(C(F)(F)F)c2)cc1`, the inhibition is 11%.

Consider `O=C(COc1ccc(S(=O)(=O)N2CCOCC2)cc1Cl)N1CCOCC1`, for which the inhibition is 1.5%.

In the case of `Cc1cccc(C)c1NC(=O)C(Cl)C(=O)c1ccccc1` (stereo not drawn), the inhibition is -23.4%.

In the case of `O=C(O)CCc1nc2cc(Cl)ccc2n(Cc2ccccc2)c1=O`, the inhibition was 2.1%.

With `COc1ccc(NC(=O)c2sc3nc(C)nc(N4CCN(c5ccccn5)CC4)c3c2C)c(OC)c1`, the inhibition is 53.3% (active).

Turning to `CCCN1C(=O)C(Cc2nc3ccccc3c(=O)n2-c2ccccc2)c2cc(C)ccc21` (stereo not drawn), the inhibition is -39%.

For the compound `COC1(C2=NCCN2)COc2ccccc2O1` (stereo not drawn), the inhibition is 9.5%.

On to `Cc1cccc(CS(=O)(=O)c2ncc(Cl)c(C(=O)Nc3ccc(F)cc3)n2)c1`, for which the inhibition was 81.7% (active).

`CC(NS(=O)(=O)c1ccccc1)c1n[nH]c(=S)n1-c1ccccc1` (stereo not drawn): the inhibition was -11.4%.

For `CC(C)C(=O)Nc1c2c(nn1-c1ccccc1)CSC2`, the inhibition was 7%.

With `COCCn1c(C)cc(C(=O)CN2c3cccc4cccc(c34)S2(=O)=O)c1C`, the inhibition is 18.2%.

Turning to `COc1cccc(N(C(=O)c2snc(C(N)=O)c2N)C(C(=O)NCC2CCCO2)c2c[nH]c3ccccc23)c1` (stereo not drawn), the inhibition was -0.6%.

Consider `Cc1nnc(NC(=O)CCC(=O)N2CCC(C)CC2)s1`, for which the inhibition is 8.8%.

With `O=C(O)c1ccccc1NC(=O)c1ccccc1-c1ccccc1C(=O)O`, the inhibition was 11.9%.

On to `O=C(OC12CC3CC(CC(C3)C1)C2)c1ccc(NCc2cc(O)ccc2O)cc1`, for which the inhibition is 60.3% (active).

As to `COc1cccc2c1C(=O)c1c(O)c3c(c(O)c1C2=O)CC(O)(C(C)=NNC(=O)c1ccc(Cl)c(Cl)c1)CC3OC1CC(N)C(O)C(C)O1` (stereo not drawn), the inhibition is 81.2% (active).

Consider `COc1ccccc1C(=O)Nc1cccc(C(=O)N2CCOCC2)c1`, for which the inhibition was -3.8%.

As to `COc1ccccc1-n1nnnc1S(=O)(=O)Cc1ccc(Cl)cc1`, the inhibition is 85.9% (active).

For `O=C1C=C(NS(=O)(=O)c2ccccc2)C(=O)c2ccccc21`, the inhibition was 72% (active).

Regarding `CCN(Cc1ccccc1)C(=O)CSc1nc(C)cc2c1C(=O)OC2`, the inhibition is 5%.

Turning to `CCNC(=O)CC1C(=O)N(c2ccc(F)cc2)C(=O)N1Cc1cccs1` (stereo not drawn), the inhibition was -17.2%.

`CS(=O)(=O)N(CC(=O)Nc1ccc(F)cc1F)c1cccc([N+](=O)[O-])c1`: the inhibition was 10.1%.

Regarding `CC(=O)c1cccc(-c2cnc3c(NC=O)cc(-c4ccc(N(C)C)cc4)cn23)c1`, the inhibition is 29.8%.

As to `COc1ccc2cc(-c3[nH]ncc3CNCCn3nc(C)cc3C)ccc2c1`, the inhibition is -8.4%.

For `c1csc(-c2nnc(COc3ncnc4sccc34)o2)c1`, the inhibition was 18.1%.

On to `O=C(CSc1ccccc1)Nc1ccc(C(=O)Nc2cccc(O)c2)cc1`, for which the inhibition was -12.7%.

As for `CCCCc1nc2ccc(F)cc2cc1C`, the inhibition was -14.3%.

As for `COc1cc(C(=O)N/C(=C\c2cn(C)c3ccccc23)C(=O)N2CCOCC2)cc(OC)c1OC`, the inhibition was -23.4%.

On to `Cc1ccc(Cc2cnc(N)s2)o1`, for which the inhibition is 4.4%.

Turning to `CN(C)c1ccnc2sc3c(=O)n(Cc4ccccc4)cnc3c12`, the inhibition was 80.2% (active).

Consider `Cc1ccc(CC(=O)Nc2ccc(OC(F)F)c(Cl)c2)cc1C`, for which the inhibition is 2.1%.

Turning to `Cc1cc(OCC(=O)N2CCN(c3ncccn3)CC2)ccc1Cl`, the inhibition was 1.3%.

Take `COc1ccc(C(CCN(Cc2ccc(OC)c(OC)c2)C(=O)CCl)c2ccccc2)cc1` (stereo not drawn): the inhibition was 82.6% (active).

As to `O=C(Nc1nnc(-c2ccc(F)cc2)s1)c1c(F)cccc1Cl`, the inhibition was 11%.

As to `COCCCN(C(=S)Nc1c(C)cc(C)cc1C)C(C)c1ccncc1` (stereo not drawn), the inhibition was -10.4%.

Take `COc1cc(OC)cc(C(=O)Nc2ccc(-c3nc4ccccc4o3)c(O)c2)c1`: the inhibition was -44.7%.

In the case of `COc1ccc(NC(=O)c2cc(-c3cc(OC)c(OC)c(OC)c3)nc3ccccc23)c(OC)c1`, the inhibition is 60.9% (active).

Consider `Cc1nnc(NC(=O)Cn2c(=O)sc3ccccc32)s1`, for which the inhibition was -6.1%.

As to `O=C1C=CC(=O)N1c1ccc(N2CCCCC2)cc1`, the inhibition is 67% (active).

As to `O=C(CCN1C(=O)[C@@H]2Cc3ccccc3CN2C1=O)NCCc1ccccc1`, the inhibition is 16%.

For `O=C(O)C1CCCN(CCC=C(c2ccccc2)c2ccccc2)C1` (stereo not drawn), the inhibition is 9.2%.

Take `O=C(NCc1ccncc1)c1ccc(NS(=O)(=O)c2cccc([N+](=O)[O-])c2)cc1`: the inhibition is 8.5%.

In the case of `CN(CC(=O)Nc1ccc(OC(F)(F)F)cc1)C(=O)C1CCC1`, the inhibition was 6.5%.

Take `CCNc1nc(N)nc(Oc2ccc(OCC)nn2)n1`: the inhibition is -19.3%.

As for `O=C(NC1CCN(C(=S)NCc2ccco2)CC1)c1ccc(F)cc1`, the inhibition is -0.1%.

Regarding `Cc1cc2nc(-c3ccc(Cl)cc3)c(Cc3cccc(F)c3)n2c(C)c1Br`, the inhibition is 17.5%.

As to `Cc1cccc(NC(=O)Cn2cc(C(=O)c3ccco3)c3ccccc32)c1`, the inhibition is -7.8%.

As to `O=C(Nc1ccccc1Cl)/C(Cl)=C(\Cl)S(=O)c1ccccc1` (stereo not drawn), the inhibition was 82.8% (active).

Turning to `COc1ccc(-c2cn[nH]c2-c2ccc(OC)cc2)cc1`, the inhibition is 88% (active).

With `COc1ccc(-c2[nH]ncc2CN(C)Cc2cccnc2)c(F)c1`, the inhibition was 14.6%.

`CC1=C(C)CC(C(=O)NNC(=O)c2ccccc2O)C(C(=O)O)C1` (stereo not drawn): the inhibition is -2.9%.

With `CC(C(=O)Nc1ccccc1-c1ccccc1)N1CCOCC1` (stereo not drawn), the inhibition is 14.5%.

As for `CCn1ncc(Br)c1C(=O)Nc1cc(C)ccc1F`, the inhibition was 4.3%.

Take `Cc1nnc(SCCCCSc2nnc(C)c(=O)[nH]2)[nH]c1=O`: the inhibition is 6.2%.

On to `O=C(NCC(=O)N1CCN(c2ccccc2F)CC1)c1cccs1`, for which the inhibition was -14.2%.

With `CCOC(=O)c1nnn2c3ccccc3c(=O)n(C)c12`, the inhibition was -25.2%.

Take `Cc1ccc(CS(=O)(=O)c2ncc(Cl)c(C(=O)Nc3nnc(C)s3)n2)cc1`: the inhibition is 92.5% (active).

As for `COc1ccc(NC(=S)N2N=CCC2c2ccccc2)cc1` (stereo not drawn), the inhibition was 5.1%.

With `Cc1ccc2occ(/C=N/NC(=O)c3ccccc3C)c(=O)c2c1`, the inhibition is 71% (active).

As to `O=S1(=O)CC(N2CCC(Cc3ccccc3)CC2)CN1Cc1ccccc1` (stereo not drawn), the inhibition was -8.1%.

With `Cc1cccc(C)c1NC(=O)CCS(=O)(=O)c1cccc2nsnc12`, the inhibition is -15.6%.

Regarding `COc1ccc(-c2ccc(CN3C(CC(C)C)C(=O)N(Cc4cn(CC5CCCCC5)nn4)CCS3(=O)=O)cc2)cn1` (stereo not drawn), the inhibition was 66.1% (active).

In the case of `CCc1ccc(N(CC)c2ncnc3nc[nH]c23)cc1`, the inhibition is 58.2% (active).

On to `CC(=O)c1c(OCC(=O)N(C)C2CCCCC2)ccc2c(C)cc(=O)oc12`, for which the inhibition is -24.1%.

As for `CN(C)/C=C/c1c(C#N)c(=O)ncn1Cc1ccccc1`, the inhibition was -10.4%.

Consider `COCOCCn1cc(CN2CCS(=O)(=O)N(Cc3ccc(-c4ccc(OC)cc4)cc3)C(CC(C)C)C2=O)nn1` (stereo not drawn), for which the inhibition is -5%.

Take `c1ccc(-n2cccc2)c(N2CCCCC2)c1`: the inhibition is 5.6%.

For `Cc1sc2nc(CC(N)=O)[nH]c(=O)c2c1-c1ccccc1`, the inhibition was -3.2%.

Turning to `COc1cccc(NCCC(=O)c2cccc([N+](=O)[O-])c2)c1`, the inhibition was -10.5%.
